The list is not random: actives were taken first. Their share in the collection is about 10%.
LMNA splice mod = qHTS Assay for Modulators of Lamin A Splicing; HeLa LMNA splicing GFP/RFP minigene ratio, 48 h; Potency, µM (doses to about 46.1 µM), without a hit: at the highest dose ratio change, negative = inhibition, usual class: inhibitors; actives 0.01% (n = 200,000); AID 1487, 2009; active means well fitted inhibition curve with a large enough effect in the signal ratio, with a control signal flat, not every such curve was filed as active; inconclusive means small, poorly fitted or top-dose-only effect, or effect the other way, or a change in a side signal; the % refers to the signal ratio; further: potency means the concentration at half of the fitted maximal effect
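S3 HeLa stable clones carrying a lamin A-EGFP splicing minigene plus DsRed2 were seeded at 600 cells/well in Opti-MEM with 2% FBS, pin-dosed and incubated 48 h at 37°C. Acumen cytometry (488 nm) gave the GFP/RFP total-intensity ratio.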
IMPase cell inh = qHTS Assay for Identifying the Cell-Membrane Permeable IMPase Inhibitors | inhibition (IP1 accumulation), % at 46.1 µM | CHO-M1 cells, IP1 accumulation, HTRF TR-FRET ratio | 120,000 tested, under 10 active; active means well fitted curve in the direction sought with a large enough effect in the signal ratio, not every such curve was filed as active; inconclusive means small, poorly fitted or top-dose-only effect, or a change in a side signal; inactive means no such curve, though single readings can be large or run the other way; the % refers to the signal ratio;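 further: cells stimulated with carbachol in lithium chloride buffer; plate controls were DMSO basal wells for no effect and reference inhibitor wells for full effect; higher means more IMPase inhibition seen as more IP1 and lower FRET ratio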
Target sequence (P97697 whole entry, looked up): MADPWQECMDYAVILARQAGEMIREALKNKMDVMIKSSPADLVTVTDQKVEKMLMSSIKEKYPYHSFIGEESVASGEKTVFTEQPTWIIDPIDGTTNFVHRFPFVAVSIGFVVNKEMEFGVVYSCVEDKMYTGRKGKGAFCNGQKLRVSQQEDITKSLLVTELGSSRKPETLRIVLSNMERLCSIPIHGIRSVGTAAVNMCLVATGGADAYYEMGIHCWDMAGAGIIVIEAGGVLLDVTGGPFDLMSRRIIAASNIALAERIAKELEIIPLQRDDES
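The IP-One HTRF competitive assay in carbachol-stimulated CHO-M1 cells quantifies cellular IP1. Compounds spanned up to 46 uM final, and activity is expressed as AC50 from concentration-response fits of the ratio and donor data.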
ALDH1A1 block = qHTS Assay for Inhibitors of Aldehyde Dehydrogenase 1 (ALDH1A1); Aldehyde dehydrogenase 1A1 (Homo sapiens), P00352; Purified ALDH1A1, NADH fluorescence, propionaldehyde substrate; Potency, µM (series often up to 75.3 µM), inactives show at the highest dose activity, negative = inhibition, most hits filed as inhibitors; actives 7.3% (n = 220,000); AID 1030, 2008;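 further: potency means the concentration at half of the fitted maximal effect; plate controls were no enzyme wells and a reference inhibitor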
Target sequence (P00352 whole entry, looked up): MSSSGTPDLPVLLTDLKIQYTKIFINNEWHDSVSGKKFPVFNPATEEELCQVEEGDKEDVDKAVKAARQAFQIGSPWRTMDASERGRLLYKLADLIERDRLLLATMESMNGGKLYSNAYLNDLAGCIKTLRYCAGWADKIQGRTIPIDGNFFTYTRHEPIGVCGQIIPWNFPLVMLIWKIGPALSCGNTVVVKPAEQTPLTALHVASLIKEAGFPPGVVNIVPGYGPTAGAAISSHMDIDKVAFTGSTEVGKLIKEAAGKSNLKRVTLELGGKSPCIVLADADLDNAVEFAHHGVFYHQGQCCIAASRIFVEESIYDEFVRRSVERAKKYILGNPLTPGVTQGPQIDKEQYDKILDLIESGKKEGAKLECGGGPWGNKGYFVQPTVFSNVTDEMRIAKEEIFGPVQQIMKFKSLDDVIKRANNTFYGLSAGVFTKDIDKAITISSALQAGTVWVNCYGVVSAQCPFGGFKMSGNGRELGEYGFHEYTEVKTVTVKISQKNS
KinaseGlo FLuc = Counterscreen for Luciferase (Kinase-Glo TM) Inhibition; Kinase-Glo luciferase, ATP luminescence, 8 min; Potency, µM (highest dose often 38.3 µM), for inactives: at the top dose activity change, negative = inhibition, actives largely listed as inhibitors; actives 0.28% (n = 200,000); Luciferin 4-monooxygenase (Photuris pensylvanica), Q27757; active means well fitted inhibition curve with a large enough effect; inconclusive means small, poorly fitted or top-dose-only effect; further: potency means the concentration at half of the fitted maximal effect; nearly all actives have a fitted effect of over 60% in size
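Compounds were added to a substrate mix at pH 7.2 (50 mM imidazole, 10 uM ATP, within the enzyme's linear range), followed by Kinase-Glo detection reagent; luminescence was measured after 8 minutes at ambient temperature.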
PNC assembly inh = High Content Assay for Compounds that inhibit the Assembly of the Perinucleolar Compartment; PC3M PTB-GFP, PNC prevalence imaging, 16 h; stronger effect = lower value; activity change (PNC), negative = inhibition, % at 10 µM; actives 3.1% (n = 140,000);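 active means readout at or below -70, meaning at least 70% loss of cells showing the perinucleolar compartment, a nuclear body marking cancer cells; inconclusive means readout between -30 and a set limit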;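 further: plate controls were DMSO wells for no effect and camptothecin positive control wells for full effect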
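PC3M cells stably expressing PTB-GFP, 750–1000 cells/well, treated 16 h at 37 °C with compound (23 nl of library stock), in duplicate. After paraformaldehyde fixation and Hoechst stain, imaged at 20x; PNC prevalence scored by image analysis.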
HPGD block = qHTS Assay for Inhibitors of HPGD (15-Hydroxyprostaglandin Dehydrogenase); 15-hydroxyprostaglandin dehydrogenase [NAD(+)] (Homo sapiens), P15428; actives 4.3% (n = 150,000); purified HPGD, NADH fluorescence kinetic, PGE2 substrate; Potency, µM, for the others: top-dose activity change, negative = inhibition, hits mostly inhibitors; AID 894, 2007; further: potency means the concentration at half of the fitted maximal effect
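NADH formation kinetics: reaction with 30 uM PGE2 and 1 mM NAD+ (final), 20 nM enzyme, Tris-HCl pH 8 with Tween 20, after 15 min compound preincubation at room temperature. Fluorescence change, last versus first of five reads.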
Starred values were filed as active, the others as inactive; ? = inconclusive; nt = no result shown; [ ] = another dose, or the depositor's remark. Unless noted, the call rests on the fitted dose curve; in most records, active means well fitted inhibition curve with a large enough effect (not every such curve was filed as active); inconclusive means small, poorly fitted or top-dose-only effect, or another doubt; inactive means no such curve, though single readings can be large or run the other way. Unless noted, on the % scale 0 is the no-effect control and ±100 the full control effect.

SMILES | LMNA splice mod | IMPase cell inh | ALDH1A1 block | KinaseGlo FLuc | PNC assembly inh | HPGD block
CC(=O)N1CCCc2cc(S(=O)(=O)N3CCCC(C(=O)Nc4ccc(F)cc4F)C3)ccc21 (stereo not given) | 2%[46 µM] | nt | nt | nt | nt | nt
O=C(NC1CCCCC1)c1nn2c(C(F)(F)F)cc(-c3ccco3)nc2c1Br | 7% | 10 | 22µM* | -5% | -24 | -12%
COC(=O)c1sccc1NC(=S)N1CC(C)CC(C)C1 (stereo not given) | 5% | 15 | 7.9µM* | -3% | -5 | ?
COc1cccc(-c2cn3nc4c(nc3n2)CCCC4)c1 | 6% | 6 | ? | 10µM* | -12 | -14%
O=C(COc1ccc(-c2nnco2)cc1)N1CCN(S(=O)(=O)c2ccccc2)CC1 | 10% | 9 | 6% | -2% | -81* | -3%
COc1ccc(-c2cc(C(F)(F)F)n3nc(C)c(-c4ccccc4)c3n2)cc1OC | nt | -5 | nt | nt | nt | nt
C/C(=N/Nc1ccc(C)cc1)C1(C)N(O)C(C)(C)C(c2ccco2)=[N+]1[O-] (stereo not given) | -6%[46 µM] | nt | 25µM* | -3% | nt | nt
COc1cc(N2CCCC2)c(OC)cc1/C=c1/sc2nc3ccccc3n2c1=O | 6% | -16 | 16µM* | -14% | -15 | 0%
Nc1ncnc2nc[nH]c12 | ? | nt | 4% | 0% | nt | -11%
Cc1onc(-c2c(F)cccc2Cl)c1C(=O)Nc1ccc(S(=O)(=O)Nc2ncccn2)cc1 | -4% | 1 | 2% | 2% | -123* | -11%
O=C(CSCc1ccco1)Nc1cc(C(F)(F)F)ccc1N1CCOCC1 | 3% | 6 | 7.1µM* | -1% | 30 | 28µM*
COc1cc(NC(=S)NC(=O)c2ccccc2F)ccc1NC(=O)c1cccs1 | nt | nt | ? | 0% | nt | nt
CN(C)c1ccc(C(=S)N2CCCCCC2)cc1 | 10% | 4 | ? | -3% | ? | 28µM*
COCCn1c(C)cc(C(=O)COc2ccc(C)nc2[N+](=O)[O-])c1C | nt | nt | 10µM* | -1% | nt | nt
CCN(CC)S(=O)(=O)c1ccc(C(=O)NCc2cccs2)cc1 | 4% | -9 | -7% | -3% | ? | -16%
COCCn1c(=O)c(-c2cccc(C#N)c2)nc2cnc(Oc3ccc(OC)cc3)nc21 | -24% | nt | ? | nt | nt | nt
CN(C)c1ccc(C(=O)OCC(=O)Nc2ccc(N3CCOCC3)cc2)cc1 | nt | nt | 13µM* | nt | nt | nt
Cc1ccc(N2CCN(C(=O)c3noc4c3COc3ccc(C)cc3-4)CC2)c(C)c1 | 14%[46 µM] | nt | nt | nt | nt | nt
COc1ccc(C(=O)c2oc3ccccc3c2NC(=O)COc2ccccc2)cc1 | nt | -4 | nt | nt | nt | nt
Cc1nn(-c2ccccc2)c2c1C(c1ccncc1)C(C#N)=C(N)O2 (stereo not given) | -5% | 11 | 14µM* | 1% | 57 | -13%
O=C(Nc1cccc(F)c1)N1CCCC2(CCN(C(=O)c3cnccn3)CC2)C1 | nt | nt | ? | 0% | nt | -9%
Cc1nn(-c2ccccn2)c2c1C(=O)C(Br)CC2 (stereo not given) | ? | nt | 11µM* | 0% | nt | nt
CCCCc1nnc(SCc2ccc(OCC)cc2)n1N | ? | -6 | 7% | 2% | 21 | 25µM*
CCOC(=O)CCN1C(=O)[C@H]2[C@H]3[C@H](O)[C@H](O)C/C(=N/OCC(C)C)[C@H]3CC[C@@H]2C1=O | nt | nt | 4%[13.5 µM] | nt | nt | nt
O=C(NCCc1ccc(Cl)cc1)C1CCN(S(=O)(=O)N2CCCC2)CC1 | 8% | -20 | 3.2µM* | 0% | 11 | -5%
SMILES | LMNA splice mod | IMPase cell inh | ALDH1A1 block | KinaseGlo FLuc | PNC assembly inh | HPGD block
O=[N+]([O-])c1cccc(Nc2nc(Cl)nc(Cl)n2)c1 | 8%[46 µM] | nt | -2% | 0% | nt | nt
CCOC(=O)c1sc(NC(=O)C(C)Sc2nc(-c3ccccc3)cc(C(F)(F)F)n2)c(C(=O)OC)c1C (stereo not given) | nt | -6 | nt | nt | nt | nt
CCCC(=O)OC1=CN(Cc2ccccc2)S(=O)(=O)c2ccccc21 | 9%[46 µM] | nt | nt | nt | nt | nt
CC1=C(C)CC(C(=O)N2CCN(Cc3ccccc3)CC2)C(C(=O)O)C1 (stereo not given) | -6% | -4 | 14µM* | 7% | 30 | -6%
Cc1cc(C)cc(-n2cnc3cc(C(=O)O)ccc32)c1 | 4% | -5 | -5% | -3% | -25 | 16µM*
C/C=C/c1c(F)c(F)c(Oc2ccc(C(=O)O)cc2)c(F)c1F | 13% | -2 | 14% | -5% | -84* | ?
CC(C)c1onc(C(=O)N2CCCCC2)c1[N+](=O)[O-] | -15% | nt | ? | 3% | -2 | 14µM*
COc1ccc(OC)c(Nc2ccc(C(=O)O)cc2[N+](=O)[O-])c1 | -8% | 9 | 6% | 1% | 9 | 16µM*
COc1ccc(Oc2ncc3nc(-c4ccccc4)c(=O)n(Cc4cccs4)c3n2)cc1 | nt | nt | ? | 2% | nt | ?
c1ccc2c(c1)ncn2Cc1nnc2sc(-c3ccc4c(c3)OCO4)nn12 | -15% | -2 | ? | -4% | 1 | ?
C=C(C)CSC1=C(C#N)C(c2ccsc2)CC(=O)N1 (stereo not given) | -2% | 21 | 16µM* | 1% | 18 | -19%
Cc1ccc(N2CCN(C(=S)c3ccc(N(C)C)cc3)CC2)cc1 | ? | 12 | 7.9µM* | -1% | ? | 25µM*
CC1(C)CC(=O)C=C(NCCO)C1 | -1% | 9 | -1% | -2% | 2 | -5%
CCCCCCCNC(=O)c1ccc(N2CCC3(CC2)OCCO3)c([N+](=O)[O-])c1 | ? | 7 | 25µM* | -1% | -119* | -14%
Cc1ccc2nc(SCC(=O)NCc3ccco3)c(C)cc2c1 | -19%[46 µM] | nt | 16µM* | -4% | nt | nt
O=C(NCc1ccco1)C1CCCN(S(=O)(=O)c2cccc3cccnc23)C1 (stereo not given) | 6% | 0 | 25µM* | -3% | 30 | -9%
COc1ccccc1CN(Cc1ccco1)c1cnc(S(C)(=O)=O)nc1C(=O)Nc1cc(C)ccc1C | -9%[46 µM] | nt | nt | nt | nt | nt
COc1ccc(C2NC(=O)NC(O)(C(F)(F)F)C2C(=O)c2ccc(C)cc2)cc1 (stereo not given) | 2% | 18 | 18µM* | nt | -9 | nt
Cc1cc(Cl)ccc1OCC(=O)NCc1ccncc1 | 4% | -12 | -3% | -6% | 72 | -10%
CCOC(=O)CCN1C(=O)[C@H]2[C@H]3[C@H](O)[C@H](O)C/C(=N/NC(=O)OCc4ccccc4)[C@@H]3CC[C@@H]2C1=O | nt | nt | -2%[13.5 µM] | nt | nt | nt
